{"source": "PubChem BioAssay (Tox21)", "key": {"[1]": {"target": "Estrogen receptor (Homo sapiens) (UniProt P03372)", "sequence (P03372 whole entry, looked up)": "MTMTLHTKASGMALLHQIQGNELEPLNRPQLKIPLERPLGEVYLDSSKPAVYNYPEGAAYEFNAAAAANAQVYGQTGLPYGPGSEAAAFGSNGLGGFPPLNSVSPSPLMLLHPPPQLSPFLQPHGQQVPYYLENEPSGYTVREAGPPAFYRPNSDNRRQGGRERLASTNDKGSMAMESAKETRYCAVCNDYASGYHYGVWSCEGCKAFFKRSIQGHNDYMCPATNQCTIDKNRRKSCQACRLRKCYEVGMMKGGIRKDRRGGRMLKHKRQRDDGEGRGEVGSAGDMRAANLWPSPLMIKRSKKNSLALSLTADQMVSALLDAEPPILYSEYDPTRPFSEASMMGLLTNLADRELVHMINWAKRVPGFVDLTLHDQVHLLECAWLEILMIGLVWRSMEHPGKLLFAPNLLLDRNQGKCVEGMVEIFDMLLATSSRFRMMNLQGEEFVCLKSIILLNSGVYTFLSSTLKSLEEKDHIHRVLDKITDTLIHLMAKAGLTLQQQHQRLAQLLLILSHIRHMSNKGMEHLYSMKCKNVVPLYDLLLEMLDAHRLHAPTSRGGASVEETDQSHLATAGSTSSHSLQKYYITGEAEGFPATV", "assay": "qHTS assay to identify small molecule antagonists of the estrogen receptor alpha (ER-alpha) signaling pathway using the BG1 cell line in the presence of 0.1 nM 17-beta-estradiol (AID 1259244); also: nearly all actives have a fitted effect of over 50% in size", "how_it_was_run": "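After 5 days in hormone-depleted medium (charcoal-stripped serum, no phenol red), VM7Luc4E2 cells were seeded, incubated 24 h, then co-treated with compound and 0.1 nM (final) estradiol for 22 h before luminescence detection.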"}, "[2]": {"assay": "qHTS assay to identify small molecule phospholipidosis (PLD) inducers (AID 1259344; active = well fitted curve in the direction sought with a large enough effect; an effect the other way counts as inactive or inconclusive)", "how_it_was_run": "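Phospholipidosis is scored by imaging LipidTOX-stained pits in HepG2 cells exposed to compound for 24 h at 37 C; pit counts and integrated intensities per well and per cell serve as outputs.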"}, "[3]": {"assay": "qHTS assay to identify small molecule HDAC inhibitors (AID 1259364); also: nearly all actives have a fitted effect of over 45% in size; also: potency is read from the fitted curve at half-maximal effect", "how_it_was_run": "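Homogeneous cell-based luminescent assay of endogenous class I/II HDAC activity; HCT-116 cells, 2 h compound exposure, 30 min HDAC-Glo development at RT.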"}, "[4]": {"assay": "qHTS assay to identify small molecule HDAC inhibitors - cell viability counter screen (AID 1259365); also: series mostly up to about 92 µM; nearly all actives have a fitted effect of over 50% in size", "how_it_was_run": "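Viability readout: CellTiter-Glo luminescence. Wild-type HCT-116 cells, 2hr compound treatment following overnight attachment at 37 C.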"}, "[5]": {"assay": "qHTS assay to identify small molecule agonists of the sonic hedgehog signaling (Shh) pathway - cell viability counter screen (AID 1259366); also: nearly all actives have a fitted effect of over 50% in size", "how_it_was_run": "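Viability measured fluorometrically (CellTiter-Fluor, 1hr, 37C) in 3T3 Gli1-Luc reporter cells after 23hr compound exposure within a 24hr incubation at 37C/5% CO2.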"}, "[6]": {"assay": "qHTS assay to identify small molecule antagonists of the sonic hedgehog signaling (Shh) pathway - cell viability counter screen (AID 1259367); also: nearly all actives have a fitted effect of over 55% in size", "how_it_was_run": "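Cells: 3T3 Gli1-Luc, 2,000/well, 4 hr pre-incubation. Compounds in DMSO, then conditioned medium. Incubation 24 hr, 37C, 5% CO2. CellTiter-Fluor at 23 hr, 1 hr, fluorescence.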"}, "[7]": {"assay": "qHTS assay to identify small molecule agonists of the sonic hedgehog signaling (Shh) pathway (AID 1259368; calls by dose curve; also: series mostly up to about 92 µM; nearly all actives have a fitted effect of over 15% in size)", "how_it_was_run": "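Steps: seed 3T3 Gli1-Luc cells, incubate 4 hr at 37 C, pin-transfer compounds in DMSO alongside a positive control, incubate 24 hr, add luciferase detection reagent, wait 30 min at room temperature, read luminescence.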"}, "[8]": {"assay": "qHTS assay to identify small molecule antagonists of the sonic hedgehog signaling (Shh) pathway (AID 1259369; calls by dose curve; also: nearly all actives have a fitted effect of over 45% in size)", "how_it_was_run": "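Inhibition of Shh signalling is measured as reduced Gli1-response-element firefly luciferase output in an NIH/3T3-derived stable reporter clone stimulated with conditioned medium for 24hr.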"}, "[9]": {"target": "Androgen receptor (Homo sapiens) (UniProt P10275)", "sequence (P10275 whole entry, looked up)": "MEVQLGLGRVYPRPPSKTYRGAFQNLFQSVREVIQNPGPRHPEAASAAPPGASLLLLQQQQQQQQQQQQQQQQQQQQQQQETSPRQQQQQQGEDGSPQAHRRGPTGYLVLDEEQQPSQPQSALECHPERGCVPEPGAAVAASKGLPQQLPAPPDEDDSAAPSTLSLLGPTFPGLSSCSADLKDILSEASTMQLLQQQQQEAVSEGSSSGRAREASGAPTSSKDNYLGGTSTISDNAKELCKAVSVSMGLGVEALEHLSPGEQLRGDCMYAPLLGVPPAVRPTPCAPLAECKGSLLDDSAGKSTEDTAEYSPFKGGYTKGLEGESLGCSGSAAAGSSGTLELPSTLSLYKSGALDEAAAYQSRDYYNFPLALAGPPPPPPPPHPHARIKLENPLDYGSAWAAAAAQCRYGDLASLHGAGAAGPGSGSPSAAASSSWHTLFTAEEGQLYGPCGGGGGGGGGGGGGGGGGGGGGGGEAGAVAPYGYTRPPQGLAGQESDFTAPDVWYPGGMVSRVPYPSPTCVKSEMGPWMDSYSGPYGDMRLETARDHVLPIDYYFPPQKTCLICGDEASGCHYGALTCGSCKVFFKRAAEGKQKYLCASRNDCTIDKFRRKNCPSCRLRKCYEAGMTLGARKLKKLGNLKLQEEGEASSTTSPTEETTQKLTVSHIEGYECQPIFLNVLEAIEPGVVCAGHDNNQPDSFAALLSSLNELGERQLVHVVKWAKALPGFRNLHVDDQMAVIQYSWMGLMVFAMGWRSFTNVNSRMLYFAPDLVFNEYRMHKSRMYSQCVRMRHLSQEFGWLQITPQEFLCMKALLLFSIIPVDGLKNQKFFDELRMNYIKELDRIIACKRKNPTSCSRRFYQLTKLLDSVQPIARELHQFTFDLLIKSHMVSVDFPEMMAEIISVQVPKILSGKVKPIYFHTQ", "assay": "qHTS assay to identify small molecule antagonists of the androgen receptor (AR) signaling pathway using the MDA cell line in the presence of 0.5 nM R1881 (AID 1259243); also: nearly all actives have a fitted effect of over 50% in size; also: potency is read from the fitted curve at half-maximal effect", "how_it_was_run": "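Steps: seed MDA-kb2 cells, incubate 5 hr at 37C; pin-transfer compounds in DMSO; add R1881 to 0.5 nM final; incubate 16 hr; add ONE-Glo, wait 30 min at room temperature; read luminescence.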"}, "[10]": {"target": "Estrogen receptor beta (Homo sapiens) (UniProt Q92731)", "sequence (Q92731 whole entry, looked up)": "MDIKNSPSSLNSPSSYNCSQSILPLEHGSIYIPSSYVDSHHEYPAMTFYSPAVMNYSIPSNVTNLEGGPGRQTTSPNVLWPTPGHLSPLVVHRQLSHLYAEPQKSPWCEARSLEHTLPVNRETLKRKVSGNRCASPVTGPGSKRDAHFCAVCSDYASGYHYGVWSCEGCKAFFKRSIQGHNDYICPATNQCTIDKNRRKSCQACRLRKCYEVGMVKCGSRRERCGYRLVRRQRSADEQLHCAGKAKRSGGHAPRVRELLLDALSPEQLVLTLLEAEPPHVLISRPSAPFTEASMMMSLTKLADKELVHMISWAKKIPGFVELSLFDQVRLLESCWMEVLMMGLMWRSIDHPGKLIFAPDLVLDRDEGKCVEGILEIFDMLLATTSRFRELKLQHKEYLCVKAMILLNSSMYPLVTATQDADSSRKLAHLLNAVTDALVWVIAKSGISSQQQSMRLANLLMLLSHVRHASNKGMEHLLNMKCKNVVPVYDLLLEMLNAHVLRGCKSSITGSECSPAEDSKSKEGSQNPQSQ", "assay": "qHTS assay to identify small molecule agonists of the estrogen receptor beta (ER-beta) signaling pathway (AID 1259377; active = well fitted activation curve with a large enough effect in the signal ratio in the repeat runs, not every such curve was filed as active; the % refers to the signal ratio)", "how_it_was_run": "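A UAS-controlled beta-lactamase reporter in ER-beta-UAS-bla HEK293T cells reports receptor activation. Compounds act for 16 hr at 37C in 2% charcoal-stripped serum, and a FRET substrate is read by fluorescence after 2 hours.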"}}, "note": "Unmarked numbers belong to inactive results. Inconclusive results are not listed. Entries that show only a call come without a potency. Active and inactive are the calls of the source. Unless noted, calls follow the shape of the dose curve; as a rule, active = well fitted curve in the direction sought with a large enough effect in the repeat runs; inconclusive = weak or mixed curves; inactive = no such curve, though single readings can be large; an effect the other way counts as inactive or inconclusive."}
{"smiles": "C[C@H]1C[C@H]2[C@@H]3CCC4=CC(=O)C=C[C@]4(C)[C@H]3C(=O)C[C@]2(C)[C@@]1(O)C(=O)CO", "values": [{"measurement": "outcome", "setting": "[1]", "result": "inactive"}, {"measurement": "PLD induction", "setting": "[2]", "result": "2.13% [at 7.66 µM]"}, {"measurement": "Potency", "setting": "[3]", "result": "inactive"}, {"measurement": "outcome", "setting": "[4]", "result": "inactive"}, {"measurement": "Potency", "setting": "[5]", "result": "inactive"}, {"measurement": "Potency", "setting": "[6]", "result": "inactive"}, {"measurement": "outcome", "setting": "[7]", "result": "inactive"}, {"measurement": "Potency", "setting": "[8]", "result": "inactive"}]}
{"smiles": "CNC(=O)Nc1ccc(Cl)c(Cl)c1", "values": [{"measurement": "Potency", "setting": "[9]", "result": "30.6 µM (active)"}, {"measurement": "outcome", "setting": "[4]", "result": "inactive"}, {"measurement": "Potency", "setting": "[5]", "result": "inactive"}, {"measurement": "Potency", "setting": "[6]", "result": "inactive"}, {"measurement": "outcome", "setting": "[7]", "result": "inactive"}, {"measurement": "Potency", "setting": "[8]", "result": "inactive"}]}
{"smiles": "CCN[C@H]1C[C@H](C)S(=O)(=O)c2sc(S(N)(=O)=O)cc21", "values": [{"measurement": "outcome", "setting": "[1]", "result": "inactive"}, {"measurement": "outcome", "setting": "[2]", "result": "inactive"}, {"measurement": "Potency", "setting": "[3]", "result": "inactive"}, {"measurement": "Potency", "setting": "[5]", "result": "inactive"}, {"measurement": "Potency", "setting": "[6]", "result": "inactive"}, {"measurement": "outcome", "setting": "[7]", "result": "inactive"}, {"measurement": "Potency", "setting": "[8]", "result": "inactive"}]}
{"smiles": "CCCCCCCCCCCCCCCCCCO", "values": [{"measurement": "outcome", "setting": "[1]", "result": "inactive"}, {"measurement": "outcome", "setting": "[2]", "result": "inactive"}, {"measurement": "Potency", "setting": "[3]", "result": "inactive"}, {"measurement": "outcome", "setting": "[4]", "result": "inactive"}, {"measurement": "Potency", "setting": "[5]", "result": "inactive"}, {"measurement": "Potency", "setting": "[6]", "result": "inactive"}, {"measurement": "outcome", "setting": "[7]", "result": "inactive"}, {"measurement": "Potency", "setting": "[8]", "result": "inactive"}]}
{"smiles": "CN1CC(=O)N/C1=N/C(=O)Nc1cccc(Cl)c1", "values": [{"measurement": "outcome", "setting": "[1]", "result": "inactive"}, {"measurement": "outcome", "setting": "[2]", "result": "inactive"}, {"measurement": "Potency", "setting": "[3]", "result": "4.22 µM (active)"}, {"measurement": "outcome", "setting": "[4]", "result": "inactive"}, {"measurement": "Potency", "setting": "[5]", "result": "inactive"}, {"measurement": "Potency", "setting": "[6]", "result": "inactive"}, {"measurement": "outcome", "setting": "[7]", "result": "inactive"}, {"measurement": "Potency", "setting": "[8]", "result": "inactive"}, {"measurement": "Potency", "setting": "[10]", "result": "inactive"}]}
{"smiles": "COC(=O)Nc1ccc(Cl)c(Cl)c1", "values": [{"measurement": "Potency", "setting": "[9]", "result": "6.82 µM (active)"}, {"measurement": "Potency", "setting": "[3]", "result": "inactive"}, {"measurement": "outcome", "setting": "[4]", "result": "inactive"}, {"measurement": "Potency", "setting": "[5]", "result": "inactive"}, {"measurement": "Potency", "setting": "[6]", "result": "inactive"}, {"measurement": "outcome", "setting": "[7]", "result": "inactive"}, {"measurement": "Potency", "setting": "[10]", "result": "inactive"}]}
{"smiles": "C[N+]1(C)CCCC(OC(=O)C(O)(c2ccccc2)c2ccccc2)C1", "note": "(configuration not stated)", "values": [{"measurement": "outcome", "setting": "[1]", "result": "inactive"}, {"measurement": "outcome", "setting": "[2]", "result": "inactive"}, {"measurement": "Potency", "setting": "[3]", "result": "inactive"}, {"measurement": "outcome", "setting": "[4]", "result": "inactive"}, {"measurement": "Potency", "setting": "[5]", "result": "inactive"}, {"measurement": "Potency", "setting": "[6]", "result": "inactive"}, {"measurement": "outcome", "setting": "[7]", "result": "inactive"}, {"measurement": "Potency", "setting": "[8]", "result": "inactive"}]}
{"smiles": "CC(C)C1CCC(O)CC1", "note": "(configuration not stated)", "values": [{"measurement": "Potency", "setting": "[9]", "result": "inactive"}, {"measurement": "Potency", "setting": "[3]", "result": "inactive"}, {"measurement": "Potency", "setting": "[5]", "result": "inactive"}, {"measurement": "Potency", "setting": "[6]", "result": "inactive"}, {"measurement": "outcome", "setting": "[7]", "result": "inactive"}, {"measurement": "Potency", "setting": "[8]", "result": "inactive"}]}
{"smiles": "CCOC(=O)c1cnc2c(cnn2CC)c1NN=C(C)C", "values": [{"measurement": "outcome", "setting": "[1]", "result": "inactive"}, {"measurement": "outcome", "setting": "[2]", "result": "inactive"}, {"measurement": "Potency", "setting": "[3]", "result": "inactive"}, {"measurement": "outcome", "setting": "[4]", "result": "inactive"}, {"measurement": "Potency", "setting": "[5]", "result": "inactive"}, {"measurement": "Potency", "setting": "[6]", "result": "inactive"}, {"measurement": "outcome", "setting": "[7]", "result": "inactive"}, {"measurement": "Potency", "setting": "[10]", "result": "inactive"}]}
{"smiles": "CC(=O)NC(=O)c1ccccc1O", "values": [{"measurement": "outcome", "setting": "[1]", "result": "inactive"}, {"measurement": "outcome", "setting": "[2]", "result": "inactive"}, {"measurement": "Potency", "setting": "[3]", "result": "inactive"}, {"measurement": "outcome", "setting": "[4]", "result": "inactive"}, {"measurement": "Potency", "setting": "[5]", "result": "inactive"}, {"measurement": "Potency", "setting": "[6]", "result": "inactive"}, {"measurement": "outcome", "setting": "[7]", "result": "inactive"}, {"measurement": "Potency", "setting": "[8]", "result": "inactive"}]}
{"smiles": "Cc1ncc(COP(=O)(O)O)c(C=O)c1O", "values": [{"measurement": "outcome", "setting": "[1]", "result": "inactive"}, {"measurement": "outcome", "setting": "[2]", "result": "inactive"}, {"measurement": "Potency", "setting": "[3]", "result": "inactive"}, {"measurement": "outcome", "setting": "[4]", "result": "inactive"}, {"measurement": "Potency", "setting": "[5]", "result": "inactive"}, {"measurement": "Potency", "setting": "[6]", "result": "inactive"}, {"measurement": "outcome", "setting": "[7]", "result": "inactive"}, {"measurement": "Potency", "setting": "[8]", "result": "inactive"}]}
{"smiles": "CC(COc1ccccc1)NN", "note": "(configuration not stated)", "values": [{"measurement": "outcome", "setting": "[1]", "result": "inactive"}, {"measurement": "outcome", "setting": "[2]", "result": "inactive"}, {"measurement": "Potency", "setting": "[3]", "result": "inactive"}, {"measurement": "outcome", "setting": "[4]", "result": "inactive"}, {"measurement": "Potency", "setting": "[5]", "result": "inactive"}, {"measurement": "Potency", "setting": "[6]", "result": "inactive"}, {"measurement": "outcome", "setting": "[7]", "result": "inactive"}, {"measurement": "Potency", "setting": "[8]", "result": "inactive"}]}
{"smiles": "CO[C@@]1(NC(=O)C(C(=O)O)c2ccc(O)cc2)C(=O)N2C(C(=O)O)=C(CSc3nnnn3C)CO[C@@H]21", "note": "(some centres not stated)", "values": [{"measurement": "outcome", "setting": "[1]", "result": "inactive"}, {"measurement": "outcome", "setting": "[2]", "result": "inactive"}, {"measurement": "Potency", "setting": "[3]", "result": "inactive"}, {"measurement": "outcome", "setting": "[4]", "result": "inactive"}, {"measurement": "Potency", "setting": "[5]", "result": "inactive"}, {"measurement": "Potency", "setting": "[6]", "result": "inactive"}, {"measurement": "outcome", "setting": "[7]", "result": "inactive"}, {"measurement": "Potency", "setting": "[8]", "result": "inactive"}]}
{"smiles": "COc1ccc2cc1Oc1cc3c(cc1OC)CC[N+](C)(C)[C@H]3Cc1ccc(cc1)Oc1c(OC)c(OC)cc3c1[C@@H](C2)[N+](C)(C)CC3", "values": [{"measurement": "outcome", "setting": "[1]", "result": "inactive"}, {"measurement": "outcome", "setting": "[2]", "result": "inactive"}, {"measurement": "Potency", "setting": "[3]", "result": "inactive"}, {"measurement": "outcome", "setting": "[4]", "result": "inactive"}, {"measurement": "Potency", "setting": "[5]", "result": "inactive"}, {"measurement": "Potency", "setting": "[6]", "result": "inactive"}, {"measurement": "outcome", "setting": "[7]", "result": "inactive"}, {"measurement": "Potency", "setting": "[8]", "result": "inactive"}]}
